This is an account of results in PubChem BioAssay.

The source made the active and inactive calls.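 Rule for the calls, unless noted: active = compound that reduces growth-factor-driven endothelial tube area in a mixed cell culture, no cutoff stated; inactive = the rest.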

Assay [1] in a line: Wnt pathway potentiators raising nuclear beta-catenin – imaging, WNT3A-conditioned medium, mouse C2C12, NPC library, primary screen (AID 1117326; in the data active = nuclear beta-catenin stimulation mostly above about 4.2%, no sharp cut-off; inactive = mostly below about 10%; note: reference of the scale not given here). Particulars: stronger effect = higher value.
A short description of assay [2]: stimulators of insulin release from INS-1E, primary screen, cell-based, 5 mM glucose, NPC library (AID 1117329;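 active = compound raises insulin release from rat beta cells at 5 mM glucose, no numeric limit stated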; note: reference of the scale not given here). Particulars: rat INS-1E insulin secretion, at 10 µM, stronger effect = higher value.
Assay [3] is described as follows: growth inhibition of GSK3B-pretreated HCT116 cells – cell-based, CellTiter-Glo, 0.2 to 20 µM (AID 1117336;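 active = compounds lowering colon cancer cell viability after pretreatment blocking the GSK3B kinase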). To be noted: HCT116 viability after GSK3B inhibitor, at 20 µM, stronger effect = higher value.
Assay [4] in a line: inhibition of endothelial tube formation, primary screen, imaging, VEGF stimulated, CD31 staining, tube area, NPC library (AID 1117340). To be noted: VEGF-stimulated ADSC/ECFC co-culture, at 10 µM, stronger effect = higher value.
A short description of assay [5]: GLP1 release stimulators, primary, NCI-H716, NPC library (AID 1117341;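 active = compound raises GLP1 secretion from the human gut endocrine cells, with no numeric limit stated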; note: reference of the scale not given here). Particulars: NCI-H716 cells, at 10 µM, stronger effect = higher value.
Assay [6] can be described thus: HCT116 colon cancer cell growth inhibition, primary screen, CellTiter-Glo luminescence, NPC library (AID 1117342;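 active = compounds that lower survival of HCT116 colon cancer cells in the luminescence readout, no numeric limit stated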). To be noted: at 20 µM (top of the series). A general note: In ATP-based viability assays light output follows the ATP content of the culture.
A short description of assay [7]: reduced SW480 viability measured with CellTiter-Glo, NPC library, primary (AID 1117343;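 active = compounds that lower viability of the colon cancer cells in the luminescence readout, with no numeric limit stated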). To be noted: CellTiter-Glo luminescence; at 20 µM (top of the series).
Assay [8] in a line: NPC library primary testing for decreased DLD-1 cell viability via CellTiter-Glo (AID 1117346;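 active = compounds that lower survival of DLD-1 colon cancer cells in the luminescence readout, no cutoff given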). Particulars: DLD-1 viability, CellTiter-Glo luminescence; at 20 µM (top of the series).

Consider `Cc1cc2nc3c(=O)[nH]c(=O)nc-3n(C[C@H](O)[C@H](O)[C@H](O)COP(=O)(O)OP(=O)(O)OC[C@H]3O[C@@H](n4cnc5c(N)ncnc54)[C@H](O)[C@H]3O)c2cc1C`, for which the nuclear beta-catenin stimulation in assay [1] (at 10 µM) is -2.2% (inactive); in assay [1] (stimulation, at 2 µM), 0.2%. In addition, in assay [2], the insulin secretion stimulation was 5.5% (inactive). For the same molecule, in assay [3], the viability decrease is -3.6% (inactive). For the same molecule, the tube area decrease in assay [4] was -2.4% (inactive). Also, the GLP1 secretion stimulation in assay [5] is -3.7% (inactive). For the same molecule, the inhibition of viability in assay [6] is -18.9% (inactive). The viability decrease (inhibition) in assay [7] is 16.1% (inactive); in assay [8], -48.9% (inactive).

With `CCOCCOC(=O)/C=C/c1ccc(OC)cc1`, the nuclear beta-catenin stimulation in assay [1] (at 10 µM) is 1.4% (inactive); in assay [1] (stimulation, at 2 µM), 1%. Further, the insulin secretion stimulation in assay [2] is -1.7% (inactive). In assay [3], the viability decrease is -11.8% (inactive). Also, the tube area decrease in assay [4] was 18.9% (inactive). Further, the GLP1 secretion stimulation in assay [5] is -4% (inactive). The inhibition of viability in assay [6] was -4.53% (inactive). Besides, the viability decrease (inhibition) in assay [7] is 17.1% (inactive); in assay [8], 9.7% (inactive).

For `Cn1cc(C(=O)[C@@H]2CCc3nc[nH]c3C2)c2ccccc21`, the nuclear beta-catenin stimulation in assay [1] (at 10 µM) was 2.4% (inactive); in assay [1] (stimulation, at 2 µM), -0.1%. Besides, the insulin secretion stimulation in assay [2] is 5.1% (inactive). For the same molecule, the viability decrease in assay [3] was 2.2% (inactive). Besides, the tube area decrease in assay [4] is 17.2% (inactive). Also, the GLP1 secretion stimulation in assay [5] is 0.6% (inactive). Also, the inhibition of viability in assay [6] is -2.5% (inactive). Moreover, the values for the viability decrease (inhibition) in assay [7] and in assay [8] were 11.2% (inactive) and -4.05% (inactive), respectively.

Consider `CCCCC(CC)COC(=O)c1ccc(N(C)C)cc1` (stereo unspecified), for which the nuclear beta-catenin stimulation was 0.3% (inactive) in assay [1] (at 10 µM) and 0.5% in assay [1] (stimulation, at 2 µM). For the same molecule, in assay [2], the insulin secretion stimulation was -2.6% (inactive). Further, the viability decrease in assay [3] was 34.1% (inactive). In addition, the tube area decrease in assay [4] was 0.5% (inactive). In assay [5], the GLP1 secretion stimulation was -2.3% (inactive). Also, in assay [6], the inhibition of viability is 18% (inactive). In addition, the viability decrease (inhibition) in assay [7] was 32.1% (inactive); in assay [8] it was 48.1% (inactive).

Regarding `O=C(Nc1ccc(Cl)c(Cl)c1)C1CC1`, the nuclear beta-catenin stimulation was 0.1% (inactive) in assay [1] (at 10 µM) and 0.9% in assay [1] (stimulation, at 2 µM). Moreover, the insulin secretion stimulation in assay [2] is 2.2% (inactive). The viability decrease in assay [3] is 25.6% (inactive). Besides, in assay [4], the tube area decrease was 24.7% (inactive). For the same molecule, the GLP1 secretion stimulation in assay [5] is -0.1% (inactive). For the same molecule, the inhibition of viability in assay [6] is 43.4% (inactive). Also, the figures for the viability decrease (inhibition) in assay [7] and in assay [8] were 25.2% (inactive) and 9.7% (inactive), respectively.

Take `COC(=O)c1cc(S(C)(=O)=O)ccc1OC`: the nuclear beta-catenin stimulation was 1% (inactive) in assay [1] (at 10 µM) and 3.6% in assay [1] (stimulation, at 2 µM). Moreover, in assay [2], the insulin secretion stimulation was 2% (inactive). In addition, the viability decrease in assay [3] was -2.3% (inactive). The tube area decrease in assay [4] was -4.1% (inactive). In assay [5], the GLP1 secretion stimulation was -1.3% (inactive). The inhibition of viability in assay [6] is 6.4% (inactive). The results for the viability decrease (inhibition) in assay [7] and in assay [8] were -3.4% (inactive) and -1.9% (inactive), respectively.

Take `C#CC(C)(CC)OC(=O)c1ccccc1C(=O)O` (stereo unspecified): the nuclear beta-catenin stimulation in assay [1] (at 10 µM) is 3.1% (inactive); in assay [1] (stimulation, at 2 µM), 1.3%. Also, the insulin secretion stimulation in assay [2] is -0.2% (inactive). For the same molecule, in assay [3], the viability decrease was -19% (inactive). The tube area decrease in assay [4] was -5.2% (inactive). Further, the GLP1 secretion stimulation in assay [5] was 3.4% (inactive). Further, the inhibition of viability in assay [6] was 5.2% (inactive). Also, the viability decrease (inhibition) was 11.9% (inactive) in assay [7] and -12.1% (inactive) in assay [8].

In the case of `CCCCCCCCCCCCSCCOCCO`, the nuclear beta-catenin stimulation in assay [1] (at 10 µM) was 0.7% (inactive); in assay [1] (stimulation, at 2 µM), 2%. Besides, the insulin secretion stimulation in assay [2] was -1.7% (inactive). In addition, the viability decrease in assay [3] is 9.65% (inactive). Moreover, the tube area decrease in assay [4] was 6.6% (inactive). The GLP1 secretion stimulation in assay [5] is 1.9% (inactive). Further, the inhibition of viability in assay [6] is -38.8% (inactive). Also, the viability decrease (inhibition) is 122% (active) in assay [7] and 94.7% (active) in assay [8].

Take `CC(C)(C)NCC(O)COc1ccccc1OCC1CCCO1` (stereo unspecified): the nuclear beta-catenin stimulation was -0.3% (inactive) in assay [1] (at 10 µM) and 2.1% in assay [1] (stimulation, at 2 µM). Moreover, in assay [2], the insulin secretion stimulation was 5.4% (inactive). Also, in assay [3], the viability decrease is -18.7% (inactive). Also, in assay [4], the tube area decrease is 34.3% (inactive). Also, the GLP1 secretion stimulation in assay [5] was -2.1% (inactive). In assay [6], the inhibition of viability was -6.3% (inactive). The viability decrease (inhibition) in assay [7] is 30% (inactive); in assay [8] it was -6.9% (inactive).

Consider `c1ccc(CCNc2nc(-c3ccccc3)cs2)cc1`, for which the nuclear beta-catenin stimulation is 1.5% (inactive) in assay [1] (at 10 µM) and 0.6% in assay [1] (stimulation, at 2 µM). For the same molecule, the insulin secretion stimulation in assay [2] is -1.4% (inactive). Further, the viability decrease in assay [3] is 38.9% (inactive). Further, the tube area decrease in assay [4] is 34.9% (inactive). The GLP1 secretion stimulation in assay [5] is -1.7% (inactive). Besides, the inhibition of viability in assay [6] was 57.7% (active). Also, the viability decrease (inhibition) in assay [7] was 35.5% (inactive); in assay [8], 31.5% (inactive).

As to `CCCCCOc1ccccc1/C(=C\SC)n1ccnc1`, the nuclear beta-catenin stimulation was 0.8% (inactive) in assay [1] (at 10 µM) and -0.3% in assay [1] (stimulation, at 2 µM). In addition, in assay [2], the insulin secretion stimulation is 3.4% (inactive). Besides, in assay [3], the viability decrease was -71.1% (inactive). The tube area decrease in assay [4] is 30.4% (inactive). Moreover, the GLP1 secretion stimulation in assay [5] is 3.8% (inactive). In assay [6], the inhibition of viability is 61.1% (active). The results for the viability decrease (inhibition) in assay [7] and in assay [8] were 79.6% (active) and 99.5% (active), respectively.

As to `CCCOc1ccc2c(c1)CC[C@@H]1[C@@H]2CC[C@]2(C)C(OC)CC[C@@H]12` (stereo partly specified), the nuclear beta-catenin stimulation is 0.5% (inactive) in assay [1] (at 10 µM) and 0% in assay [1] (stimulation, at 2 µM). Also, the insulin secretion stimulation in assay [2] is -0.1% (inactive). Also, the viability decrease in assay [3] is 69.6% (active). In addition, the tube area decrease in assay [4] is -3.1% (inactive). The GLP1 secretion stimulation in assay [5] is -0.8% (inactive). The inhibition of viability in assay [6] is 56% (active). Further, the viability decrease (inhibition) in assay [7] was 103% (active); in assay [8], 40.8% (inactive).

For `COC(=O)CCC[N+](C)(C)C`, the nuclear beta-catenin stimulation in assay [1] (at 10 µM) was -0.8% (inactive); in assay [1] (stimulation, at 2 µM), 0.6%. Besides, in assay [2], the insulin secretion stimulation is -6.3% (inactive). Moreover, the viability decrease in assay [3] is -4.8% (inactive). In assay [4], the tube area decrease is 6.6% (inactive). For the same molecule, the GLP1 secretion stimulation in assay [5] was -14% (inactive). Also, in assay [6], the inhibition of viability is 4.6% (inactive). The viability decrease (inhibition) was 2.9% (active) in assay [7] and -12.1% (inactive) in assay [8].

Consider `O=C(CCN1CCN(CCO)CC1)N1c2ccccc2Sc2ccc(C(F)(F)F)cc21`, for which the nuclear beta-catenin stimulation in assay [1] (at 10 µM) was 2.5% (inactive); in assay [1] (stimulation, at 2 µM) it was 1.4%. Further, in assay [2], the insulin secretion stimulation is 8.2% (inactive). For the same molecule, the viability decrease in assay [3] was 50.2% (active). In addition, the tube area decrease in assay [4] is 25.8% (inactive). Also, the GLP1 secretion stimulation in assay [5] is 2.4% (inactive). For the same molecule, the inhibition of viability in assay [6] is 49.2% (inactive). For the same molecule, the viability decrease (inhibition) was 96.4% (active) in assay [7] and 58.8% (active) in assay [8].
